JMJD2A Tudor – inhibitors of human JMJD2A Tudor domain; O75164; actives 4.4% (n = 390,000); AlphaScreen JMJD2A-Tudor / H3K4me3 peptide binding; Potency, µM (doses to about 114 µM), inactives show at the highest dose activity change, negative = inhibition, hits mostly inhibitors; further: potency means the concentration at half of the fitted maximal effect; on the % scale 0 is the no-effect control and ±100 the full control effect; nearly all actives have a fitted effect of over 50% in size
BAZ2B block – inhibitors of human BAZ2B bromodomain; Q9UIF8; AlphaScreen BAZ2B-H3K14Ac peptide displacement; Potency, µM (highest dose often 114 µM), for inactives: at the highest dose activity change, negative = inhibition, usual class: inhibitors; actives 4.4% (n = 360,000); AID 504333; further: potency means the concentration at half of the fitted maximal effect; on the % scale 0 is the no-effect control and ±100 the full control effect; nearly all actives have a fitted effect of over 60% in size
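BAZ2B (50 nM) with biotin-H3(5-23)K14Ac peptide (50 nM) in PBS pH 7.4, 0.01% Tween-20, preformed 30 min, then compound 30 min at room temperature; top concentration 110uM. AlphaScreen streptavidin donor/nickel chelate acceptor beads (10 ug/mL final), 20 min dark, signal read.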
L3MBTL1 inh-1 – L3MBTL1 (human) inhibition | actives 0.66% (n = 230,000) | AlphaScreen L3MBTL1–H3K9me1 peptide binding | Q9Y468 | Potency, µM (titrated, usually from 57.1 µM), for the others: top-dose activity, negative = inhibition, hits mostly inhibitors; further: potency means the concentration at half of the fitted maximal effect; on the % scale 0 is the no-effect control and ±100 the full control effect; nearly all actives have a fitted effect of over 60% in size
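L3MBTL1 50 nM + b-AHA-H3(1-15)K9me1 75 nM, 30 min RT; compound added, 30 min RT; streptavidin donor/Ni-chelate acceptor beads 10 ug/mL each final, 30 min RT dark; AlphaScreen read.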
Sfp PPTase inh – inhibitors of Bacillus subtilis Sfp phosphopantetheinyl transferase. Q9F4F7. AID 1490. actives 3.5% (n = 310,000). Biochemical Sfp PPTase activity, qHTS. Potency, µM, without a hit: largest response in the series, negative = inhibition, actives largely listed as inhibitors;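 further: the enzyme is Sfp with the accession as filed and its product quenches rhodamine fluorescence; potency means the concentration at half of the fitted maximal effect; 0% = enzyme reaction without inhibitor and -100% = no enzyme wells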
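After 15 min at room temperature with compound, 15 nM Sfp received 5 uM rhodamine-CoA plus 12.5 uM BHQ-2-ybbR (50 mM Hepes pH 7.6, 10 mM MgCl2). Rate came from the fluorescence difference over 30 min, ex 525/em 598 nm.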
G9a inh – blocks human histone lysine methyltransferase G9a. Q96KQ7. G9a H3K9 monomethylation, AlphaScreen, 2 h. Potency, µM (doses to about 102 µM), for inactives: top-dose activity, negative = inhibition, usual class: inhibitors. actives 8.8% (n = 350,000). AID 504332; further: potency means the concentration at half of the fitted maximal effect; on the % scale 0 is the no-effect control and ±100 the full control effect; nearly all actives have a fitted effect of over 75% in size
Target sequence (Q96KQ7 913-1193 limits assumed): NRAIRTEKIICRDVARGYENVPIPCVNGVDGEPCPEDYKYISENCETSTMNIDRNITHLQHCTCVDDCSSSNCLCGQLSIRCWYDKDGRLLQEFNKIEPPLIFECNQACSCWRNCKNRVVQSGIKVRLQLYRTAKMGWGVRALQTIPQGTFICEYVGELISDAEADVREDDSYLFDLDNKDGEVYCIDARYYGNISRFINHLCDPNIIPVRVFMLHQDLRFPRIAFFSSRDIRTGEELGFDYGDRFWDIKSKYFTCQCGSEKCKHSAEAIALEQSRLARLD
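Chemiluminescent proximity detection of H3K9 monomethylation, read after 10 min bead incubation in the dark. Reaction: 20 nM G9a, 500 nM biotin-H3K9 peptide, 20 uM SAM cofactor, 2 h, room temperature, following 15 min enzyme-compound preincubation.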
HP1b binding inh – HP1-beta chromodomain-methylated histone interaction inhibition; P83916; actives 0.56% (n = 390,000); AlphaScreen HP1-beta / biotin-H3K9me3 peptide binding; Potency, µM (doses to about 114 µM), for the others: at the highest dose activity change, negative = inhibition, usual class: inhibitors; further: potency means the concentration at half of the fitted maximal effect; nearly all actives have a fitted effect of over 70% in size
Target sequence (P83916 whole entry, looked up): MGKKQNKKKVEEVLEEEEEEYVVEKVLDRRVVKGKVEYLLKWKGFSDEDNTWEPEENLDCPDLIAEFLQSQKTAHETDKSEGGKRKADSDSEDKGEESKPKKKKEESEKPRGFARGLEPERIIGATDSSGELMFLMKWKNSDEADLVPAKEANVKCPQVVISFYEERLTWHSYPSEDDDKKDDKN
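AlphaScreen: HP1-beta (50 nM) preformed 30 min with biotin-H3(1-18)K9me3 peptide (50 nM) in PBS pH 7.4, 0.01% Tween-20. Compound added for 30 min at RT, then streptavidin donor/nickel chelate acceptor beads (10 ug/mL) for 30 min.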
Sfp inh conf – confirmation of Bacillus subtilis Sfp PPTase inhibitors | Potency, µM (top dose mostly 114 µM), without a hit: at the top dose activity change, negative = inhibition, hits mostly inhibitors | shares compounds with Sfp PPTase inh | actives 79% (n = 380) | AID 2701 | Sfp PPTase enzymatic assay, qHTS titration;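 further: potency means the concentration at half of the fitted maximal effect; plate controls were uninhibited Sfp reaction for no effect and no enzyme control for full effect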
Sfp PPTase gel – Inhibits B. subtilis Sfp phosphopantetheinylation | shares compounds with Sfp PPTase inh | purified Sfp, gel-based phosphopantetheinylation read-out | Potency, µM, most hits filed as inhibitors | actives 20% (n = 210) | AID 2707;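 active means potency below 100 µM; inconclusive means dose-dependent response but potency above 100 µM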;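 further: band intensities scaled against SCH202676 control wells before curve fitting; potency is an IC50 for inhibitors of Sfp transfer activity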
L3MBTL1 inh-2 – validation of human L3MBTL1 methyl-lysine binding inhibitors; shares compounds with L3MBTL1 inh-1; actives 91% (n = 500); L3MBTL1 methyl-lysine binding inhibition, biochemical qHTS; AID 540279; Potency, µM, usual class: inhibitors; further: potency means the concentration at half of the fitted maximal effect; nearly all actives have a fitted effect of over 70% in size
AlphaScreen ctr2 – AlphaScreen signal inhibition, L3MBTL1 hit counter-screen | shares compounds with L3MBTL1 inh-1 | AlphaScreen counterscreen, signal inhibition | Potency, µM (highest dose often 57.1 µM), for the others: top-dose activity change, negative = inhibition, most hits filed as inhibitors | 500 tested, under 10 active; further: potency means the concentration at half of the fitted maximal effect; 0% is about no effect
* marks the source's active call; other numbers are inactive results; i = inactive; ? = inconclusive; . = not tested or not shown; [ ] = remark or other dose. In the library only some 12% were active in any assay of this set; here they are far more common. Unless noted, the call rests on the fitted dose curve; in most records, active means well fitted curve in the direction sought with a large enough effect; inconclusive means small, poorly fitted or top-dose-only effect, or another doubt; inactive means no such curve, though single readings can be large; an effect the other way counts as inactive or inconclusive.

SMILES	JMJD2A Tudor	BAZ2B block	L3MBTL1 inh-1	Sfp PPTase inh	G9a inh	HP1b binding inh	Sfp inh conf	others
Cc1ccc(C(=O)NC(=S)Nc2ccc(-c3ccc(CO)o3)cc2)cc1	?	.	.	7.08µM*	?	-8.6%	8.35µM*
CCN1CCN(C(=S)c2ccc(O)cc2)CC1	-9.4%	-28.2%	1.8%	2.82µM*	6.31µM*	-9.5%	8.35µM*
CCOC(=O)c1sc(=S)n(-c2ccccc2)c1C	-1.4%	-18.5%	-2.9%	5.2%	?	-10.8%	.
O=C(NC(=S)Nc1ccc(CN2CCOCC2)cc1)c1ccc(-c2ccc(Br)cc2)o1	-22.4%	-4.7%	4.5%	-5.3%	.	17.5%	.
COc1ccccc1C(=O)C1CCCN(Cc2ccc3c(c2)OCCO3)C1 (stereo not given)	-2.1%	-14.6%	-13.8%	23.5%	-1.2%	4.5%	.
O=c1c2c3nc4ccccc4nc3n(Cc3ccccc3)c2ncn1Cc1ccco1	-29.7%	50.1µM*	.	2.82µM*	?	12.0%	5.91µM*
C=CCn1c(C)cc(C(=O)COc2ccc(N(C)S(=O)(=O)c3ccc(NC(C)=O)cc3)cc2)c1C	-18.5%	.	-8.2%	.	.	8.8%	.
CC(C)Cc1nn2c(=O)cc(COC(=O)c3cccc(NS(C)(=O)=O)c3)nc2s1	-18.5%	-1.6%	.	.	4.9%[59 µM]	18.7%	.
CC(Cc1ccc(O)c(O)c1)(NN)C(=O)O (stereo not given)	.	.	.	50.1µM*	.	.	46.9µM*	Sfp PPTase gel=i
Cc1cc(C)n(-c2nnc3c4ccccc4n(C)c3n2)n1	79.4µM*	11.2µM*	28.2µM*	8.6%	1.2%	41.4%	.	L3MBTL1 inh-2=?;AlphaScreen ctr2=?
COc1cc(/C=C/C(=O)O)cc(S(=O)(=O)Nc2ccc3cn[nH]c3c2)c1OC	-3.8%	-2.5%	-0.7%	.	-12.8%[2.33 µM]	37.0%	.
COc1ccccc1/C=c1\sc2nc(-c3ccco3)nn2c1=O	17.8µM*	35.5µM*	12.6µM*	2µM*	20µM*	50.1µM*	41.8µM*	Sfp PPTase gel=?;L3MBTL1 inh-2=11.9*;AlphaScreen ctr2=0.4%
CCN(CC)c1ccc(/C=N/NC(=O)C(O)(c2ccccc2)c2ccccc2)o1	.	-8.1%	-3.9%	7.08µM*	28.2µM*	.	11.8µM*
c1ccc(Cc2nn3c(COc4ccccc4)nnc3s2)cc1	?	-28.0%	-3.0%	14.1µM*	5.01µM*	?	18.7µM*
COc1cccc(N2CCN(C(=O)CCS(=O)(=O)c3ccc4c(c3)CC(=O)N4C)CC2)c1	-18.2%	-8.1%	.	.	5.4%[59 µM]	47.1%	.
Cc1ccc2c(c1)CCCN2C(=O)Nc1ccc2c(c1)OCO2	56.2µM*	?	.	3.16µM*	?	-37.2%	?	Sfp PPTase gel=i
Cc1ccc(/C=N/NS(=O)(=O)c2ccccc2)o1	-6.7%	-0.8%	-1.0%	4.2%	10.4%	-5.1%	.
COc1cccc(-c2nc(SCC(=O)NCc3ccco3)c3c(=O)n(C)c(=O)n(C)c3n2)c1	-11.0%	6.8%	.	.	12.8%[59 µM]	10.7%[57 µM]	.
